Data taken from PubChem BioAssay AID651791 (National Center for Advancing Translational Sciences (NCATS), 2012).
Results filed as inconclusive are left out. Activity calls are given as the source filed them. Calls come from the whole dose curve; as a rule, active = well fitted inhibition curve with a large enough effect; inconclusive = small, poorly fitted or top-dose-only effect; inactive = no such curve, though single readings can be large or run the other way.

Experiment: InCell qHTS Assay for Inhibitors of the mTORC1 Signaling Pathway in MEF (Tsc2-/-, p53-/-) Cells: Hit Validation;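 note: phospho-S6 Ser235/236 signal normalized to propidium iodide cell count per well; nearly all actives have a fitted effect of over 75% in size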
Settings: phospho-rpS6 immunofluorescence, 24 h; activity change, negative = inhibition: at 38.3 µM (top of the series)
Potency is the fitted concentration of half-maximal effect.

| SMILES | activity change, negative = inhibition [%] | Potency |
| --- | --- | --- |
| CN1CCN(C(CNC(=O)C(=O)Nc2cccc(Cl)c2)c2ccc3c(c2)OCO3)CC1 (configuration not stated) | -100 |  |
| CCOc1ccc(N(C(C)C(=O)Nc2cc(Cl)ccc2OC)S(C)(=O)=O)cc1 (configuration not stated) | -100 |  |
| CCCCN1C(=O)C(O)(CC(=O)c2ccc(CC)cc2)c2cc(Br)ccc21 (configuration not stated) | -23.7 |  |
| Cc1cc(C)c(NC(=O)c2sc3nc(C)cc(C)c3c2NC(=O)c2ccccc2)c(C)c1 | -100 |  |
| O=C(Nc1ccc(-c2cc(C(F)(F)F)nn2-c2ccccc2)cc1)c1cccc(F)c1 | -100 |  |
| CC(C)c1nnc(NC(=O)c2nc(S(=O)(=O)Cc3ccccc3)ncc2Cl)s1 |  | 3290 nM (active) |
| O=c1c(-c2cc(-c3ccc(F)cc3)nc3c2COc2ccc(Cl)cc2-3)coc2ccc(F)cc12 | -100 |  |
| COc1ccc(C2=NS(=O)(=O)N(C)C(C(=O)Nc3ccc(OC(F)(F)F)cc3)=C2)cc1 | -100 |  |
| Cn1nc(-c2ccc(OCC(=O)Nc3ccc(Cl)cc3)cc2)c2ccccc2c1=O | -100 |  |
| Cc1cccc(NC(c2cccc(Cl)c2)c2ccc3cccnc3c2O)n1 (configuration not stated) | -100 |  |
| CC(C)(C)C1CCc2c(sc(NC(=O)C3c4ccccc4Oc4ccccc43)c2C(N)=O)C1 (configuration not stated) | -100 |  |
| CC(C)S(=O)(=O)c1oc(-c2cccs2)nc1S(=O)(=O)c1ccc(F)cc1 |  | 1470 nM (active) |
| CCC(C)S(=O)(=O)c1oc(-c2cccs2)nc1S(=O)(=O)c1ccccc1 (configuration not stated) |  | 1170 nM (active) |
| Cc1cccc(NC(=O)Cn2cc(C(=O)c3ccco3)c3ccccc32)c1C | -100 |  |
| Cc1ccccc1NC(=O)c1sc2nc3c(cc2c1N)CCCC3 | -100 |  |
| COc1ccc(S(=O)(=O)Nc2ccc3oc4c(c3c2)CCCC4)cc1 | -100 |  |
| COc1ccc(-c2nc(CCNC(=O)c3c(F)cccc3Cl)cs2)cc1 | -100 |  |
| Cc1c(C(=O)OC2CCCCC2)[nH]c2c1C(=O)CC(c1ccccc1Cl)C2 (configuration not stated) | -100 |  |
| CCOc1cc(CNc2ccc(O)cc2)cc(Cl)c1OCc1ccccc1 | -100 |  |

| SMILES | activity change, negative = inhibition [%] | Potency |
| --- | --- | --- |
| COc1cc2c(cc1OC)n(CC(=O)c1ccc(F)cc1)c(=O)n1nc(CCn3nc(C)cc3C)nc21 | -100 |  |
| CC(C)CCNc1nc(Nc2ccccc2)c2cnn(C)c2n1 | -100 |  |
| Cc1ccccc1CS(=O)(=O)c1ncc(Cl)c(C(=O)Nc2nnc(C(C)C)s2)n1 |  | 18500 nM (active) |
| O=C(Cn1cc(SCc2ccccc2)c2ccccc21)N1CCCCCC1 | -100 |  |
| Cc1cc(C)cc(NC(=O)c2cnn(-c3ccc(C)c(C)c3)c2C2CCNCC2)c1 | -19.5 |  |
| Cc1ccc(C)c(S(=O)(=O)NCC(c2ccco2)S(=O)(=O)c2ccc(F)cc2)c1 (configuration not stated) | -100 |  |
| Cc1cc(C)cc(OCC(=O)Nc2cccc(-c3nc4ccccc4[nH]3)c2)c1 | -100 |  |
| Cn1nnnc1SCCCNCc1cc(Cl)ccc1OCc1ccc(F)cc1 | -100 |  |
| COc1ccc2c(c1)CCc1c(C(=O)Nc3c(C)nn(Cc4ccc(Cl)cc4)c3C)noc1-2 | -100 |  |
| CN(CCCNC(=O)c1cc2c(Cl)nc3ccccc3c2s1)Cc1ccccc1 | -100 |  |
| CCN(CCCNC(=O)c1cc2c(=O)[nH]c3ccccc3c2s1)c1ccccc1 | -100 |  |
| CCCCOc1ccc(Cn2c(=O)sc3ccccc32)cc1 | -100 |  |
| CC(C)c1ccc(C2Sc3ccccc3NC3=C2C(=O)c2ccccc23)cc1 (configuration not stated) | -100 |  |
| COc1cc(OC)cc(C(=O)NCc2ccc3c(c2)CCN3C(=O)c2ccccc2)c1 | -100 |  |
| COC(=O)c1ccc(NC(=O)c2nc(-c3ccc(Cl)cc3)n3c2CCCCC3)cc1 | -100 |  |
| CCC(C)n1c(SCc2c(F)cccc2Cl)nc2ccsc2c1=O (configuration not stated) | -100 |  |
| COC(=O)c1ccccc1NC(=O)Cn1c(=O)n(-c2ccc(C)cc2)c(=O)c2ccccc21 | -18.6 |  |
| O=C(CCCn1c(=O)c2ccccc2n(Cc2cccc(Cl)c2)c1=O)NCCc1ccc(Cl)cc1 | -100 |  |
